Screens deposited in PubChem BioAssay by Broad Institute.
This excerpt belongs to a sample that is enriched for hits.
CD40 NFkB inh – CD40 pathway inhibition in BL2 cells; BL2 NF-kB luciferase reporter, CD40L-induced, 4 h; inhibition, % at 10 µM; 0.94% of 83,000 active;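 active means mean inhibition of at least 50% with a set share of replicates also reaching that level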
Of the large screens only hits and unclear results are named; the others gave an inactive call; [ ] = another dose, or the depositor's remark.

CC(C)NC(=O)N(C)C[C@@H]1Oc2c(N)cccc2C(=O)N(C)C[C@H]1C	none
CC(=O)Nc1ccc(C(=O)COC(=O)C2CC3CCCC(C2)C3=O)cc1 (stereo not drawn)	none
C[C@H](CO)N1C[C@H](C)[C@@H](CN(C)C(=O)Nc2cccc(Cl)c2Cl)OCc2ccccc2-c2c(n(C)c3ccccc23)C1=O	none
C[C@@H]1CN([C@@H](C)CO)C(=O)c2c(c3ccccc3n2C)-c2ccccc2CO[C@H]1CN(C)S(=O)(=O)c1ccccc1	none
O=C(NCc1csc(-c2ccccc2)n1)c1cc(F)cc2c1OCOC2	none
CC(C)NC(=O)Nc1cccc2c1O[C@@H](CN(C)C)[C@H](C)CN(C)C2=O	none
CCCCC(C)Sc1nc2c([nH]1)c(=S)n(C)c(=O)n2C (stereo not drawn)	none
C[C@H]1CN([C@@H](C)CO)C(=O)c2ccccc2-c2ccccc2CO[C@@H]1CN(C)C(=O)c1ccccc1	none
Cc1nc(-c2ccc(F)cc2)c(CC(=O)NCC(=O)Nc2ccc(F)c(F)c2)s1	none
COc1ccc(S(=O)(=O)N(C)C[C@H]2OCc3ccccc3-c3c(n(C)c4ccccc34)C(=O)N([C@H](C)CO)C[C@@H]2C)cc1	none
COc1ccc(C(=O)C23CC4CC(C2)CC(C(=O)c2ccc(OC)cc2)(C4)C3)cc1	none
CCOc1ccc(C(=O)C(C)OC(=O)Cn2c(C)csc2=O)cc1 (stereo not drawn)	none
COc1ccc(OC)c(C(O)c2ncc(-c3ccc(C(F)(F)F)cc3)[nH]2)c1 (stereo not drawn)	none
C[C@@H]1CN([C@H](C)CO)C(=O)c2ccccc2-c2ccccc2CO[C@@H]1CN(C)Cc1ccccc1C(F)(F)F	CD40 NFkB inh 83[25 µM]
O=S(=O)(c1cccc2cccnc12)N1CCN(c2ccccn2)CC1	none
CC[n+]1c(C)sc2cc(C)ccc21	CD40 NFkB inh 56
CCOC(=O)c1ccc(NS(C)(=O)=O)cc1	none
O=C(N[C@@H]1C=C[C@@H](CC(=O)N2CCN(c3ccccc3)CC2)O[C@H]1CO)c1ccccc1	none
CCCCCCCCCC1(CC(=O)OCC)SCCN1C(N)=O (stereo not drawn)	none
O=C(c1nnsc1S(=O)(=O)c1ccc(Cl)cc1)N1CCOCC1	CD40 NFkB inh 96.6
Cc1ccc(NC(=O)c2cccc(-n3cnnn3)c2)cc1Cl	none
C/C=C/c1ccc([C@@H]2[C@@H](CO)N3CCCCN(S(=O)(=O)c4ccc(OC)cc4)C[C@@H]23)cc1	none
CCN(CC)CC(C)(C)C(=O)/C=C/c1ccc(/C=C/C(=O)C(C)(C)CN(CC)CC)cc1	CD40 NFkB inh 75
CN1c2ccc(-c3ccccc3F)cc2[C@@H]2[C@@H](CCN2C(=O)NC2CCCCC2)[C@@H]1CO	none
COc1ccc(NC(=O)N(C)C[C@H]2OCc3ccccc3-c3c(n(C)c4ccccc34)C(=O)N([C@H](C)CO)C[C@H]2C)cc1	none
CCCN1CCN(C(=O)C(NC(=O)c2ccco2)C(C)C)CC1 (stereo not drawn)	none
O=C1C=CC(=O)N1c1cccc2cccnc12	CD40 NFkB inh 50
Cc1ccccc1S(=O)(=O)N1CCCCN2[C@H](CO)[C@@H](c3ccc(-c4cccc(F)c4)cc3)[C@@H]2C1	none
C[n+]1c2n(c3ccccc31)N=C(c1ccccc1)CS2	none
O=C(C[C@@H]1C[C@H]2c3cc(NC(=O)c4ccc5c(c4)OCO5)ccc3O[C@H]2[C@H](CO)O1)NCC(F)(F)F	none
Cc1ccccc1-c1ccc(C2[C@@H]3CN(C(=O)Nc4cccc(F)c4)C[C@H]2N3)cc1 (stereo partly drawn)	CD40 NFkB inh 62.3[25 µM]
Cn1nnnc1SCC(=O)N1N=C(c2cccs2)CC1c1cccs1 (stereo not drawn)	none
Clc1nc(CN2CCOCC2)nc2sc3c(c12)CCC3	none
COc1ccc(C(=O)C=Cc2ccc(OCc3ccccc3)c(OC)c2)cc1OC	none
O=C(CN1CCOCC1)NCC[C@H]1CC[C@H](NS(=O)(=O)c2ccc(F)cc2)[C@H](CO)O1	none
N#Cc1cccc(-c2ccc(C3[C@@H]4CN(S(=O)(=O)c5ccccc5F)C[C@H]3N4)cc2)c1 (stereo partly drawn)	none
CC(=O)N1CCN(S(=O)(=O)c2cccc(C(=O)Nc3ccccc3N3CCCC3)c2)CC1	none
CO[C@H]1CN(C)C(=O)c2ccc(NC(=O)Nc3c(C)noc3C)cc2OC[C@H](C)N(CCC(F)(F)F)C[C@@H]1C	none
O=C(C1CCCC1)N1CC(=O)N2[C@H](CO)[C@@H](c3ccc(C#CCc4ccccc4)cc3)[C@@H]2C1	none
C[C@H]1CN([C@@H](C)CO)C(=O)c2cc(NS(C)(=O)=O)ccc2O[C@H]1CN(C)C	none
CCOC(=O)c1c(C)[nH]c(C)c1C(=O)COC(=O)CNC(=O)C1CCCCC1	none
CCC(=O)N1Cc2cc(C(=O)N3CCCCC3)nc(-c3cccc(-c4cccnc4)c3)c2[C@H]1CCO	none
COc1ccccc1NC(=O)N(C)C[C@H]1OCc2ccccc2-c2c(n(C)c3ccccc23)C(=O)N([C@@H](C)CO)C[C@H]1C	none
